Assay outcomes deposited in PubChem BioAssay by several laboratories.
Compounds with a hit are over-represented: about 2.2% of the library has one in this group of screens.
BaF3 parental: parental Ba/F3 cell viability inhibition, counter-screen for JAK2V617F inhibitor project, murine pro-B, CellTiter-Glo luminescence; CellTiter-Glo ATP luminescence; inhibition, % at 5.6 µM; 1.1% of 220,000 active;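 active = inhibition above a per-campaign cutoff, the mean inhibition of all tested compounds plus 3 SD, cut at about 27% in these data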;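 also: 0% = DMSO wells and 100% = JAK Inhibitor I control wells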
Ba/F3 V617F tox: reduced viability of JAK2V617F-dependent Ba/F3 cells, primary screen, JAK2V617F inhibitor project, cell-based, Ba/F3 EpoR-JAK2V617F, luminescence. ATP luminescence. inhibition, % at 5.6 µM. 1.1% of 220,000 active. AID 1446, 2008;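 active = inhibition above the campaign mean plus 3 SD over all tested compounds, cut at about 24% in these data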;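 also: cytokine-independent growth of Ba/F3 cells driven by EpoR plus mutant JAK2; 0% = DMSO-treated cells and 100% = JAK inhibitor I control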
APP transl inh: inhibitors of APP translation via 5'UTR reporter, primary screen, APP 5'UTR luciferase, SH-SY5Y cells. SH-SY5Y APP 5'UTR-luciferase reporter, luminescence. inhibition, % at 2 µM. 0.82% of 190,000 active. AID 1285, 2008;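 active = inhibition above a set limit, derived from the sample mean plus 3 SD, cut at about 45% in these data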
IEC-6 cytotox: cytotoxicity in IEC-6 intestinal epithelial cells, primary screen, cytotoxicity control for KLF5 inhibitor project, cell-based, luminescence; IEC-6 cytotoxicity, luminescence viability; inhibition, % at 5 µM; 0.78% of 290,000 active; in the data active = inhibition above about 22%;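 also: 0% = plate median of test compound wells and 100% = cytotoxic reference compound wells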
KLF5 inhibitor: KLF5 expression inhibitors, primary screen, DLD-1 cells, luminescence; DLD-1 KLF5 promoter-luciferase reporter; inhibition, % at 5 µM; 0.23% of 290,000 active; AID 1700, 2009;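 active = inhibition above a per-plate limit of that plate's mean compound inhibition plus 3 SD, cut at about 60% in these data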;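 also: 0% = DMSO wells and 100% = LY294002 at 200 µM; higher means less KLF5 promoter-driven luciferase light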
aSyn 5UTR inh: MLPCN primary screen, SNCA 5' untranslated region | inhibition, % (tested at 7.5 µM) | 0.82% of 300,000 active | alpha-synuclein 5'UTR reporter, inhibitor activity; in the data active = inhibition above about 60%;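 also: H4 neuroglioblastoma cells stably carrying SNCA 5'UTR luciferase fusion; 0% = DMSO wells and 100% = positive control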
An asterisk follows results filed as active; / = no result given.

SMILES	BaF3 parental	Ba/F3 V617F tox	APP transl inh	IEC-6 cytotox	KLF5 inhibitor	aSyn 5UTR inh
O=C(CCCOc1ccc(Cl)cc1)NC1CCCCC1	/	/	/	-4	-37	1
O=C(Nc1cccc(-c2cn3cccnc3n2)c1)c1ccco1	1	-3	14	-1	-14	-31
Cc1c(NC(=O)Nc2cccs2)cccc1[N+](=O)[O-]	29*	12	5	10	-22	-71
C(=C\c1ccc2ccccc2n1)/c1ccccc1	2	0	-176	5	-108	67*
CCCCCCc1nc(C(N)=O)c2[nH]c(=O)n(-c3ccccc3F)c2n1	/	/	/	-6	-11	25
O=C(Nc1ccc(F)cc1)OCCOc1ccc(Br)cc1	4	-3	/	2	-1	1
CCSc1nnc(NC(=O)c2ccc3c(c2)OCO3)s1	93*	-1	-53	-5	-80	-94
Clc1cccc(Cl)c1Cn1nnc(N2CCCC2)n1	61*	34*	/	0	-26	-64
Cc1ccc(NC(=S)N(CCCN2CCOCC2)Cc2ccco2)cc1Cl	20	5	6	6	-4	-12
CC(=O)Nc1ncc(Cc2cccc(Cl)c2)s1	28*	34*	13	-1	2	4
CCN1/C(=C/c2cc[n+](C)cc2)C=Cc2cc(C)ccc21	73*	99*	-1	-3	-6	/
CCOC(=O)N1CCN(C(=O)c2ccc(CS(=O)c3ccccc3)o2)CC1 (configuration not stated)	/	/	/	1	-15	20
Cc1ccc(C(=O)NC(=S)/C=C2\N(C)c3ccccc3C2(C)C)cc1	36*	4	-5	-1	-17	1
CCCCNC(=O)C1CC(=O)N(CCc2ccc(C)cc2)C1 (configuration not stated)	/	/	/	-5	-13	-9
Cc1c(Br)c(O)c(Br)c(O)c1/C=N/n1c(-c2ccccc2)n[nH]c1=S	/	/	/	0	10	62*
COc1ccccc1-c1nnc(NC(=O)c2ccc3c(c2)OCO3)s1	1	-2	46*	1	-42	45
Cc1coc2c1C(=O)C(=O)c1c-2ccc2c1CCCC2(C)C	-7	-1	8	-1	-14	63*
COc1cc(-c2noc(C)c2C#CC2(O)CCCCC2)cc(OC)c1OC	/	/	/	9	-2	14
Cc1noc(C)c1S(=O)(=O)N1CCC(C(=O)NCCN2CCC(C)CC2)CC1	7	2	61*	1	-18	-7
CCOc1ccc(-c2nnc(SCC(=O)O)n2Cc2ccccc2)cc1	/	/	/	0	-17	7
CCCCC(=O)NC(c1cccs1)c1cc(Cl)c2cccnc2c1O (configuration not stated)	1	0	72*	1	12	80*
CC(C)(C)c1ccc(C(=O)N2CCC(C(=O)NC3CCCCCC3)CC2)cc1	/	/	/	1	-69	18
COc1cc2c(cc1NC(=O)c1ccc(C)c([N+](=O)[O-])c1)oc1ccccc12	3	-1	5	7	-5	-3
COc1ccc(NC(=O)Cc2ccccc2)cn1	2	-3	-9	2	-4	-3
Cc1sc(N)nc1-c1c(C)n(C)c2ccccc12	/	/	/	5	-48	4
SMILES	BaF3 parental	Ba/F3 V617F tox	APP transl inh	IEC-6 cytotox	KLF5 inhibitor	aSyn 5UTR inh
CC1(C)CC(=NNC(=O)c2n[nH]c3c2CCC3)CC(C)(C)N1	3	1	82*	3	-5	-26
O=C(Nc1nc2c(F)cc(F)cc2s1)c1ccccn1	6	-5	-18	13	-109	73*
O=C(NC1CCCC1)c1cc(COc2ccc3ncccc3c2)on1	44*	36*	/	3	-33	9
O=C(N/N=C/c1cc(Cl)ccc1O)c1ccc(Br)cc1	7	2	56*	11	19	/
CCOc1ccccc1NC(=O)CSc1nnc(CNC(=O)c2c(F)cccc2Cl)o1	/	/	/	-5	-9	10
COc1cc(NC(=O)Cn2cnc(S(=O)(=O)N3CCOCC3)c2)cc(OC)c1OC	/	/	/	1	-8	-15
